# Measurements from ChEMBL document CHEMBL3988442, “University of Dundee, Small-Polar-MMV Screening Library” (2021).
# The campaign covered roughly 48,000 compounds. About 13,000 (27%) showed an effect of 50% or more. This is one part of the list.
# System: Wolbachia pipientis
# Assay: Anti-Wolbachia Cell-Based Screen
# Type: functional
# Parameters: scale not given: in the data most compounds retested in dose-response had high values
# Details: 5 µM
row,Structure (SMILES),Percent Effect
1,Cc1cc(C)nc(N2CCN(C(=O)c3cc(Cl)c[nH]3)CC2)n1,-2.597%
2,O=C(O)C(F)(F)F.O=C(O)C(F)(F)F.c1csc(CN2CC3(CCN(Cc4ccsc4)C3)C2)n1,-7.051%
3,OC(CN1CCN(CC2CC2)CC1)c1ccc(Br)cc1 (stereo unspecified),16.18%
4,CCN(CC(=O)Nc1c(C)n[nH]c1C)CC(O)c1ccc(C)cc1 (stereo unspecified),-7.699%
5,COc1ccc(-n2ccnc2-c2cnc(N(C)C)nc2)cc1OC,-6.365%
6,Cc1cc(C)c(C(=O)N(CCO)Cc2ccccc2F)c(=O)[nH]1,-8.709%
7,CCc1nnc2n1CCN(C(=O)CN(C)Cc1ccccc1)C2,-3.292%
8,COc1ccc(CNC(=O)Nc2cccnc2N2CCCC2)cc1O,5.848%
9,Cc1nnc(CN2CCCCC2c2nc(-c3ccccc3)no2)s1 (stereo unspecified),-13.6%
10,COc1ccccc1CNC(Cn1cncn1)c1ccccc1 (stereo unspecified),-4.346%
11,Cc1noc(CCNC(=O)c2ccc(N(C)C)c(F)c2)n1,-15.61%
12,CCN1CCN(c2ncc(-c3cc(C)no3)c(-c3ccco3)n2)CC1,110.6%
13,CC1(C)CN(CC(O)C(C)(C)C)C(=O)CN(C(=O)c2ccccc2)C1 (stereo unspecified),117.8%
14,Cc1cc(CCC(=O)N(C)C)nc(C2CCCCN2)n1.Cl.Cl (stereo unspecified),123.4%
15,Cc1cc(C2CCCN(CCCNS(C)(=O)=O)C2)n[nH]1 (stereo unspecified),-11.22%
16,COc1ccc(CN2CCC3(CC(=O)N(c4cccc(F)c4)C3)C2)cc1.O=C(O)C(F)(F)F (stereo unspecified),28.15%
17,CCOCc1ccccc1NC(=O)NC1CCN(C(=O)OCC)CC1,14.37%
18,Cc1nc(C)n(C2CCCN(C(=O)COc3ccccc3)C2)n1 (stereo unspecified),133.2%
19,Cc1ccc(NC2CCN(C(=O)CCCc3cccs3)CC2)nn1,117.7%
20,CCSc1ncc(CN2CCN(c3ccc(C#N)cc3)C(=O)C2)cn1,-0.09513%
21,O=C(c1cncnc1)N1CCCC(c2nccs2)C1 (stereo unspecified),117.1%
22,Cc1ccsc1C(=O)N1CCC(c2nccn2Cc2ccncc2)CC1,-26.92%
23,OCC(O)CSCc1ccc(F)cc1Cl (stereo unspecified),-2.217%
24,CCCNc1ncc(CN2C[C@H]3CC[C@@H]2CN(C2CCOCC2)C3)cn1,7.731%
25,CC(C)c1cc(N2CC[C@H](F)C2)n2nccc2n1,-1.052%
26,O=C(CC1CC1)N[C@@H]1CN(Cc2nccs2)C[C@@H]2CCCO[C@@H]21,-7.838%

row,Structure (SMILES),Percent Effect
1,O=C(CC1=CCCCC1)NCc1ccnc(OC2CCOCC2)c1,4.75%
2,Cn1nc(CNC(=O)CC#N)c2c1CN(C(N)=O)CC2,9.409%
3,CCNc1ncc(C(=O)NCc2csc(C)n2)cn1,-20.21%
4,Cc1cccc(CN2C[C@@H]3OCCN(S(=O)(=O)N(C)C)[C@@H]3C2)c1.O=C(O)C(F)(F)F,1.609%
5,CN1CCOC(CNCc2csc(C3CCCCC3)n2)C1 (stereo unspecified),102.8%
6,Cc1noc([C@@H]2CC[C@@H]3[C@@H](CCN3c3nnc(C)s3)O2)n1.O=C(O)C(F)(F)F,108.3%
7,CN1C(=O)CC(C(=O)O)C12CCN(Cc1cc(F)ccc1Cl)CC2 (stereo unspecified),-13.17%
8,CC[C@H](C)[C@H](N)C(=O)Nc1nc(-c2cnc(N3CCOCC3)nc2)cs1,101.5%
9,Cc1nc(CN2CCCN(CC(=O)Nc3ccncc3)CC2)no1,-12.37%
10,CC(C)CC(=O)N1CCN(Cc2cc(-c3ccncc3)nn2C)CC1,111%
11,COC(=O)c1cccc(S(=O)(=O)N2CSCC2C(=O)N(C)C2CC2)c1 (stereo unspecified),-20.06%
12,CC(C)(C(=O)NCC1CC1)c1ccccc1F,-12.8%
13,CSc1ccccc1C(=O)NCc1cc2n(n1)CCCN(CC(C)C)C2,-7.136%
14,Cc1nc(CN(C)Cc2nc(-c3ccccc3)no2)co1,-6.169%
15,CCS(=O)(=O)N1CCCC(n2nnn(-c3ccccc3)c2=O)C1 (stereo unspecified),133%
16,Cc1occc1C(=O)N1C[C@@H]2CN(S(C)(=O)=O)CCO[C@@H]2C1,-6.506%
17,CCc1ncc(C(=O)N(CCOC)Cc2nccs2)cn1,-17.92%
18,CN(C)c1ccc(-c2cc(C(=O)O)cc(S(=O)(=O)NC3CC3)c2)cc1,-6.079%
19,CC(O)CN1CCN(Cc2cccc(C#N)c2)CC1 (stereo unspecified),-5.978%
20,O=C(CCNc1ncccn1)N1CCCC(n2ccnc2)C1 (stereo unspecified),-7.544%
21,CC(CCNC(=O)NCCc1ccc(S(N)(=O)=O)cc1)c1ccccc1 (stereo unspecified),2.961%
22,O=C(c1ccc(Cl)cc1)N1CCn2c(nn(-c3ccncc3)c2=O)C1,118.8%
23,CN(C)CC(=O)N1CCOCC(Cc2ccccn2)C1 (stereo unspecified),100.7%
24,O=C(CN1CCCC1c1nc(-c2ccccn2)no1)N1CCOCC1 (stereo unspecified),-3.547%
25,CCS(=O)(=O)N1CCC(CSc2ccccc2)C1 (stereo unspecified),-7.795%
